Only some compounds are listed: those with a hit (about 2.9% of all), similar ones and a draw of the others.
D3 antag: qHTS of D3 Dopamine Receptor Antagonist: qHTS; D(3) dopamine receptor (Homo sapiens), P35462; D3R cells, DiscoveRx beta-arrestin luminescence, antagonist mode; hits give low values; max response, negative = inhibition, %; 360,000 tested, 2.5% active; in the data active means max response below about -50%; inconclusive means no clear call, values can overlap the other calls
Target sequence (P35462 whole entry, looked up): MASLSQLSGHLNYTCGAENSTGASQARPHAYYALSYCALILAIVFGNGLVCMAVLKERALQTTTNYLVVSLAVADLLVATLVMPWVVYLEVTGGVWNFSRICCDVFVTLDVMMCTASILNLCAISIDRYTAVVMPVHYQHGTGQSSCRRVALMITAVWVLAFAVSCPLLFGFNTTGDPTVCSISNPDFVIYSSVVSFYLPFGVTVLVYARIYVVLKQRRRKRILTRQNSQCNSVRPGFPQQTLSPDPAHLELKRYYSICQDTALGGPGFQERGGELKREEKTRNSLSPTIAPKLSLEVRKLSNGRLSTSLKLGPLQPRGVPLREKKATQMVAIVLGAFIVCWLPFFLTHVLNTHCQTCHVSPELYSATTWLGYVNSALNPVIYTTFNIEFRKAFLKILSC
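Cells expressing the human receptor were seeded at 1500 cells/well, incubated overnight at 37 degrees C in 5% CO2, then exposed to library compounds with dopamine controls for 90 minutes at 37 degrees C before luminescent detection.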
a7 integrin act: qHTS for Activators of Integrin-Mediated Alleviation for Muscular Dystrophy. alpha7betagal myoblasts, beta-gal FDG fluorescence, 48 h. Potency, µM (top dose mostly 38.3 µM), hits mostly activators. 350,000 tested, 0.064% active. AID 624291, 2012; active means well fitted activation curve with a large enough effect; inconclusive means small, poorly fitted or top-dose-only effect; inactive means no such curve, though single readings can be large or run the other way; further: nearly all actives have a fitted effect of over 60% in size
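alpha7betagal+/- myoblasts (passage 13, 250/well) treated 48 h at 37C with compounds at 1:260 dilution of DMSO stock. Lysed, then beta-galactosidase activity read as FDG fluorescence (ex 480/em 540) after 30 min, with pre-read for autofluorescence.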
D3 ag: qHTS of D3 Dopamine Receptor Agonist: qHTS; D(3) dopamine receptor (Homo sapiens), P35462; D3R DiscoveRx beta-arrestin cells, luminescence, 90 min; max activation, %; 410,000 tested, 0.58% active; AID 652048, 2013; in the data active means max activation above about 30%
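Cells at 1500/well, incubated overnight, then treated with pinned compounds (dopamine as control) for 90 min at 37 degrees C. DiscoveRx reagent added for 30 - 60 minutes at room temperature; luminescence read.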
Of the large screens only hits and unclear results are named; the others gave an inactive call; ! = a repeat was not active.

CN1CCN(c2ccc([N+](=O)[O-])c(-n3nc(-c4ccccc4)c4ccccc4c3=O)c2)CC1	D3 antag -53.0
O=C(O)COc1ccccc1C(Nc1cccnc1)c1cc(Cl)c2cccnc2c1O (stereo not given)	none
CCOC(=O)C1CCN(Cc2cn[nH]c2-c2ccccc2)CC1	D3 antag -66
O=C(CCC1CCCCC1)Nc1c2c(nn1-c1ccc(F)cc1)CS(=O)(=O)C2	D3 antag inconclusive
O=c1oc2ccccc2nc1/C=C(O)/C=C/c1ccc(F)cc1	none
C/C=C(\C)C(=O)NCCN1C2=NC[C@H](Cc3ccccc3)N2C[C@@H]1Cc1ccc(OC)cc1	D3 antag -52
CCOC(=O)N1CCN(C/C(C)=C/c2ccccc2)CC1	D3 antag inconclusive
CCOc1ccc(CNS(=O)(=O)c2c(C(=O)N3CCCC3)c(C)n(C)c2C)cc1OC	none
Cc1ccc2c(CC(=O)N3CCN(c4cccc(Cl)c4)CC3)coc2c1C	none (no result: D3 antag, a7 integrin act)
COc1ccc(N2CCN(c3nc4ccc(C)cc4n4nnnc34)CC2)cc1	D3 ag 73.3 (no result: D3 antag, a7 integrin act)
S=c1c2c(nc3nc[nH]n13)CCC2	none
C/C(=C/c1oc2ccc(O)cc2c1[N+](=O)[O-])N(C)C	a7 integrin act inconclusive
NS(=O)(=O)c1ccc(N=Cc2c(O)n(-c3nccs3)c(=O)c3ccccc23)cc1	none
CCOC(=O)CSC1=C(C#N)C(=O)NC(c2ccc(OC)cc2)S1 (stereo not given)	D3 antag -58
Nc1[nH]n2c(=O)cc(-c3ccccc3)nc2c1N=Nc1ccc(S(N)(=O)=O)cc1	D3 antag inconclusive, a7 integrin act inconclusive
CCOc1ccccc1CNC(=O)C1CCN(C(=O)N2CC(CC)Oc3ccc(C)cc32)CC1 (stereo not given)	none (no result: D3 antag, a7 integrin act)
CC1=CC(C)(C)n2c(O)c(C3=NC(=S)NC3=O)c3cc(OC(=O)c4cccc5ccccc45)cc1c32	D3 antag -57.7
C/C(=N/NC(=O)C1COc2ccccc2O1)c1ccc(Br)s1 (stereo not given)	none
CCCS(=O)(=O)c1snnc1C	none
Cc1ccccc1C(=O)N/N=C/c1cccc2ccccc12	none
CCC(=O)c1ccccc1OCCN1CCN(CC)CC1	none
COc1cccc(NC(=O)C(Sc2nnc(-c3ccncc3)n2-c2ccc(Cl)cc2)c2ccccc2)c1 (stereo not given)	none
Cc1ccc(NC(=O)CSCC(=O)Nc2ccccc2N2CCCC2)cc1	none
COc1cc(NC(=S)N2CCC(C(O)(c3ccccc3)c3ccccc3)CC2)cc(OC)c1	none
CC(C)Cn1c(N)c(C(=O)COC(=O)C2CC(=O)N(Cc3ccccc3Cl)C2)c(=O)n(C)c1=O (stereo not given)	D3 ag 39
Cc1ccc(NN2C(=O)C=C(c3ccc(Cl)cc3)C2=O)cc1	D3 antag -53
Cc1ccccc1-c1ccccc1N	none
Cc1ccc(C(=O)NC(=S)Nc2cccc(NC(=O)c3ccccc3Cl)c2)cc1[N+](=O)[O-]	D3 antag inconclusive
O=C(CN1CCN(Cc2ccccc2)CC1)Nc1ccc2c(c1)CCC2	none
O=C(CSc1nccn1Cc1ccccc1)NCc1ccc(F)cc1	none (no result: D3 antag, a7 integrin act)
FC(F)(F)C(F)(F)C(F)(F)C(F)(F)C(F)(F)F	none (no result: D3 antag, a7 integrin act)
CCc1cc(C(=O)N2CCN(c3ncc(C(F)(F)F)cc3Cl)CC2)sc1C	none
CC1(c2ccccc2)NC(=O)N(CC(=O)Nc2ccc(S(N)(=O)=O)cc2)C1=O (stereo not given)	none
C[C@@H]1CN([C@H](C)CO)C(=O)CCCn2nncc2CO[C@H]1CN(C)Cc1ccccc1C(F)(F)F	none
Cc1cccc(/C=C/C(=O)c2cc(Br)ccc(=O)c2O)c1	D3 antag -59
COc1ccc(C(CNC(=O)Cc2ccccc2)N2CCCCC2)cc1 (stereo not given)	none
C[C@@H](NC(=O)c1nc[nH]c1C(=O)N1CCc2ccccc2C1)c1ccccc1	none
Cc1ccc(NC(=O)NNC(=O)C2CC(c3cccnc3)=NO2)cc1 (stereo not given)	D3 antag -61.6
COCCNC(=S)c1ccc(Br)cc1	none
CC1CC(C)(C)Nc2ccc(N=O)cc21 (stereo not given)	D3 antag -84
CCCCNc1c(-c2ccc(SC(C)CC)cc2)nc2ccccn12 (stereo not given)	D3 ag 30.2!
O=C(Nc1ccccc1SC(=O)c1ccccc1)c1ccccc1	none
CNC(=O)C1CCN(S(=O)(=O)c2c(C)noc2/C=C/c2ccc(C)cc2)CC1	none
C[C@@H]1CN([C@H](C)CO)C(=O)CCCn2nncc2CO[C@@H]1CN(C)C(=O)Nc1ccc2c(c1)OCO2	D3 antag -60
Cc1ccc(Oc2nc3c(c(=O)n(Cc4ccccc4Cl)c(=O)n3C)n2C)cc1C	none (no result: D3 antag, a7 integrin act)
CCN(CC)S(=O)(=O)c1cc([N+](=O)[O-])ccc1NNC(=O)Nc1ccc(F)cc1	D3 antag -72
C=C[C@@H]1CN2CCC1C[C@@H]2[C@@H](O)c1ccnc2ccc(OC)cc12 (stereo not given in full)	D3 antag -61.6! (no result: a7 integrin act)
CC1=NN(c2nc(N)nc(/C(C#N)=C/c3ccc([N+](=O)[O-])o3)n2)C(C)(C)C1	D3 antag -61
CCc1cccc(NC(=O)Cc2nc(-c3ccc(OC)cc3)no2)c1	none (no result: D3 antag, a7 integrin act)
CC1([N+](=O)[O-])COC2(OC1)C(=O)Nc1ccccc12 (stereo not given)	none
CC1=CC(=O)C(C(C)C)=C/C1=N/OS(=O)(=O)c1ccccc1	D3 antag -79
O=C(N/N=C/c1ccccc1C(=O)O)c1cccc(S(=O)(=O)N2CCOCC2)c1	none
COc1ccc(CNC(=O)CSc2nnc3c(n2)[nH]c2ccc(F)cc23)cc1	none
Cc1cc(OCc2ccccc2)ccc1/C(O)=C1/C(=O)C(=O)N(Cc2cccnc2)C1c1ccncc1 (stereo not given)	none
CCCCCCSc1cc(-c2nc3ccc(Cl)cn3c2NCCCC)ccc1OC	none
CC(=O)Nc1ccc2c(c1)C(=O)c1ccc(Cl)cc1-2	a7 integrin act inconclusive
CCCS(=O)(=O)NC(=O)C1(C)CCN(C(=O)COc2ccc(Cl)cc2Cl)C1 (stereo not given)	D3 ag 76 (no result: a7 integrin act)
OCCN1CCN(Cc2cc(Br)cc(Br)c2O)CC1	D3 antag -51
c1ccc(-c2nc3ccccc3[nH]2)nc1	none
CCOC(=O)N=S(N)(=O)c1ccc(Cl)cc1 (stereo not given)	none
O=C(CSCc1ccc(Cl)cc1)Nc1cccc(C(=O)O)c1	none
C=CCN1C(c2ccc(Br)cc2)=CS/C1=C(/C#N)c1nnc(N2CCOCC2)n1-c1ccccc1	none
COc1ccccc1N1CCN(CCOc2c(OC)cccc2OC)CC1	D3 antag -68
COc1cc(C(CCN2CCN(c3ccccc3)CC2)c2c(OC)cc(OC)c3c(C)cc(=O)oc23)cc(OC)c1OC (stereo not given)	D3 antag -121
CCCCNc1c(-c2ccc(-c3ccc(C(C)=O)cc3)c(OC)c2)nc2cc(C)ccn12	none
N#Cc1c(Nc2ccccc2C(F)(F)F)s[nH]c1=O	D3 antag inconclusive
O=C(CNCC1CCCO1)Nc1ccccc1N1CCCCCC1 (stereo not given)	D3 antag -62
COc1ccc(NC(=O)C2CCCN(C(=O)Nc3ccc(OC)cc3)C2)cc1 (stereo not given)	none
CCOc1ccc(Nc2nnc(SCc3nc4ccccc4c(=O)[nH]3)s2)cc1	D3 antag -62
Clc1cccc(-c2nn3c(Cn4cnc5ccccc54)nnc3s2)c1	none
COc1cc([N+](=O)[O-])ccc1NC(=O)NCC1CCN(Cc2ccc(Cl)cc2)CC1	D3 antag -73

From PubChem BioAssay
